“And” between values parts separate entries of the source, which are not always exact repeats. Equal values may be shown once. About 79,000 compounds went through this panel and 15% of them were active in at least one assay; those are over-represented in the sample as a whole. Cut-off read from the data, not from the text of the source: active = growth inhibition above about 70%; inactive = the rest.
Legend:
[1] = NCI Yeast Anticancer Drug Screen. Data for the rad50 strain (AID 155);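 note: 0% = growth of vehicle-only cultures of the same strain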; settings: S. cerevisiae rad50 strain growth inhibition; at 50.0 µM; active compounds read high
Procedure, shortened: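 Readout: growth inhibition relative to vehicle-treated cultures. Compound exposure was carried out in a genetically defined yeast strain deficient in DNA damage repair.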

[2] = NCI Yeast Anticancer Drug Screen. Data for the mec2-1 strain (AID 157); settings: S. cerevisiae mec2-1 strain, at 50.0 µM, active compounds read high
Procedure, shortened: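 Yeast mec2-1 mutant treated with compound. Readout: growth inhibition vs vehicle controls.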

[3] = NCI Yeast Anticancer Drug Screen. Data for the sgs1 mgt1 strain (AID 161);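 note: 0% = growth of cultures given vehicle only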; settings: S. cerevisiae sgs1 mgt1 strain, at 50.0 µM, active compounds read high
Procedure, shortened: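 Genetically altered yeast, compound exposure, growth inhibition relative to vehicle.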

[4] = NCI Yeast Anticancer Drug Screen. Data for the cln2 rad14 strain (AID 165);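 note: 0% = growth equal to vehicle treated cultures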; settings: S. cerevisiae cln2 rad14 strain, at 50.0 µM, active compounds read high
Procedure, shortened: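 cln2 rad14 yeast strain; compound exposure; growth inhibition read vs vehicle controls.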

[5] = NCI Yeast Anticancer Drug Screen. Data for the bub3 strain (AID 167); settings: S. cerevisiae bub3 mutant strain, at 50.0 µM, active compounds read high
Procedure, shortened: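 Readout: yeast growth inhibition, expressed relative to vehicle-only wells. The test organism is a mutant strain from a panel with lesions in DNA repair or checkpoint genes.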

[6] = NCI Yeast Anticancer Drug Screen. Data for the mlh1 rad18 strain (AID 175); settings: S. cerevisiae mlh1 rad18 strain growth inhibition; at 50.0 µM; active compounds read high
Procedure, shortened: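 Yeast w/ defined DNA-repair lesions; compound exposure; growth vs vehicle controls → % inhibition.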

Measured: growth inhibition

CN1CCN(C(=O)Cc2c[nH]c3ccccc23)CC1
inactive: [1] -1.25% | [2] 11.8% | [3] 2.9% | [4] -20.3% | [5] 9.35% | [6] 15.7%

COc1cccc(C=C(C#N)C#N)c1OC
inactive: [1] -9.8% | [2] -8.05% | [3] -3.35% | [4] 5.05% | [5] -3.8% | [6] 4.5%

CNC(=O)O/N=C/c1cccc(/C=N/OC(=O)NC)c1
inactive: [1] -0.1% | [2] 14.3% | [3] 3.35% | [4] 49.5% | [5] 28.8% | [6] 11.2%

CCOP(=O)(OCC)/C(C#N)=C/c1ccc(C#N)cc1
inactive: [1] 30.6% | [2] 15.8% | [3] 10.8% | [4] 12.3% | [5] 14.7% | [6] 55.2%

CC[C@@]1(O)C(=O)OCc2c1c(Cl)c1n(c2=O)Cc2cc3ccccc3nc2-1
inactive: [1] -21.1% | [2] -23.9% | [3] -5.85% | [4] 17.7% | [5] -28.5% | [6] -70%

CN(C)c1ccc(N=[N+]=[N-])cc1
inactive: [1] 3.05% | [2] 11% | [3] 10.3% | [4] -74.8% | [5] -6.45% | [6] 8.15%

C1CC[N-]CC1.CC(=N\O)/C(C)=N/O.CC(=N\O)/C(C)=N/O.[CH2-]Cl.[Co+2]
inactive: [1] 4.6% | [2] 14.8% | [3] 14.4% | [4] -31.6% | [5] 20.1% | [6] 27.9%

CCC[CH2][Sn]([CH2]C)([CH2]C)[CH2]C
inactive: [1] 40.4% | [2] 17.8% | [3] 35.7% | [4] 15.8% | [5] 20.9% | [6] 31.3%

NCCCP(c1ccccc1)c1ccccc1
inactive: [1] 0.3% | [2] 0.4% | [3] -5.65% | [4] 8.7% | [5] -1.7% | [6] 10.6%

C[N+](C)(C)C
inactive: [1] -0.3% and 4.95% and -7% | [2] 14.2% and -39% and -9.3% | [3] -5.75% and -25.2% and 8.3% | [4] -16.5% and 6.35% and 2.35% | [5] 21.4% and -8.1% and 8.75% | [6] -1.65% and -19.1% and -2.9%

CN(C)c1ccc(N=Nc2c([O-])ccc3ccccc23)cc1.[C-]#[O+].[C-]#[O+].[Ir]
inactive: [1] -7.05% | [2] -14.2% | [3] -30.2% | [4] 34% | [5] -10.2% | [6] -4.7%

CCOC(CP(=O)(OCC)OCC)OCC
inactive: [1] -13.2% and 8.45% | [2] -26.2% and -14.3% | [3] -16.2% and 4.65% | [4] 16.2% and 15.7% | [5] 3.65% and 6.5% | [6] -25.4% and 14.4%

O=C1C2C(C(=O)N1c1ccc(O)cc1)C1(Cl)C(Cl)=C(Cl)C2(Cl)C1(Cl)Cl (stereo not drawn)
inactive: [1] -0.45% | [2] -11.8% | [3] 1.9% | [4] -0.1% | [5] -19.6% | [6] 1%

NC(=S)Nc1ccccc1
inactive: [1] 9.75% | [2] -18% | [3] -24.4% | [4] -11.1% | [5] 8.65% | [6] 5.6%

Cc1cccc(NC(=O)C(=O)C2C(=O)NC(=O)NC2=O)c1C
inactive: [1] 0.7% | [2] 13.8% | [3] -14% | [4] 7.25% | [5] 20.2% | [6] 12.2%

O=C(N=[C-]c1ccc[oH+]1)c1cccnc1.O=C(N=[C-]c1ccc[oH+]1)c1cccnc1.[Ni+2]
inactive: [1] -24.7% | [2] -34.5% | [3] -3.4% | [4] -25.4% | [5] -31.8% | [6] 5.65%

CN1CCN(C)C(N2CCOCC2)C(C)(C)C1 (stereo not drawn)
inactive: [1] 15.4% | [2] -4.2% | [3] -8.15% | [4] -9.45% | [5] 0.85% | [6] 2.85%

CC1(C(N)Cc2c[nH]c3ccccc23)OCCO1 (stereo not drawn)
inactive: [1] -7.7% | [2] -0.1% | [3] -28.6% | [4] -6.55% | [5] -0.25% | [6] 4.1%

CC(CC(C)(C)[N-]CC[O-])=NCCO.O=[N+]([O-])O.[Cu+2]
inactive: [1] 10.7% | [2] 20.2% | [3] -5.7% | [4] -0.05% | [5] 26.2% | [6] 18.7%

Cc1cc(N(CCCl)CCCl)ccc1C=Nc1ccccc1C(=O)O
inactive: [1] 27.4% | [2] 3.9% | [3] 28.4% | [4] 16.1% | [5] 2.65% | [6] 29.1%

CCCCNC(c1ccc(OC)cc1)C(O)c1ccc(OC)cc1 (stereo not drawn)
inactive: [1] 2.35% | [2] -17.3% | [3] -2.95% | [4] -25.6% | [5] 7.1% | [6] -14.1%

COc1cccc(C=C(C#N)C#N)c1
inactive: [1] 46.8% | [2] 23.8% | [3] 31.7% | [4] 26.4% | [5] 14.6% | [6] 33.4%

Cc1cc(Cl)ccc1NC(=O)/C(CC(=O)CC(c1ccccc1)c1c(O)c2ccccc2oc1=O)=N\O (stereo not drawn)
inactive: [1] -14.9% | [2] -8.4% | [3] 3.05% | [4] -37.6% | [5] -29.1% | [6] -5.8%

O=P(O)(O)CCCP(=O)(O)O.[Zn+2]
inactive: [1] -10.9% | [2] -27.4% | [3] -7.05% | [4] -6.1% | [5] -12.7% | [6] 29.1%

CCC(=O)N(c1ccccc1)C(C)CN1CCC(O)(c2ccccc2)CC1 (stereo not drawn)
inactive: [1] 4.2% | [2] -12.4% | [3] 5.9% | [4] -37% | [5] -10.4% | [6] -8.15%

COc1cccc(N2C(=O)C3C(C2=O)C2(Cl)C(Cl)=C(Cl)C3(Cl)C2(Cl)Cl)c1 (stereo not drawn)
inactive: [1] 58.4% | [2] 45.2% | [3] 53.5% | [4] 10.1% | [5] 19.4% | [6] 49.8%

CNCC(=O)c1ccc(O)c(O)c1
inactive: [1] 2.4% | [2] -10.1% | [3] -30.6% | [4] -9.35% | [5] -38.9% | [6] -6.75%

O=c1cc[cH-]o1.[C-]#[O+].[C-]#[O+].[C-]#[O+].[C-]#[O+].[C-]#[O+].[C-]#[O+].[CH-]=O.[Co+2].[Co]
inactive: [1] -14.5% and -3.2% | [2] -4.15% and 4.75% | [3] 0.5% and -6.75% | [4] -10.5% and 6.25% | [5] -8.4% and 21.8% | [6] 9.6% and 4.05%

CC1([N+](=O)[O-])COP(=O)(NCc2ccccc2)OC1 (stereo not drawn)
inactive: [1] 11.9% | [2] -20.9% | [3] -9.3% | [4] -4.8% | [5] 6.2% | [6] 2.35%

Nc1nnc[se]1
inactive: [1] 7.85% | [2] 5.35% | [3] -8.1% | [4] -1.55% | [5] -4.2% | [6] -1.6%

C#C[C@]1(O)CC[C@H]2[C@@H]3CCC4=C/C(=N/OC(=O)c5cccc6c(=O)c7ccccc7[nH]c56)CCC4[C@H]3CC[C@@]21CC (stereo partly drawn)
inactive: [1] -15.8% | [2] -35% | [3] -30.4% | [4] 23.2% | [5] -29.1% | [6] -45.6%

CSCCC(NP(=S)(c1ccccc1)c1ccccc1)C(=O)O (stereo not drawn)
inactive: [1] 17.4% | [2] -3.1% | [3] 0% | [4] 16.9% | [5] -1.8% | [6] 9.5%

O=C1CC2(CCNCC2)C(=O)N1N1CCOCC1
inactive: [1] 19.6% | [2] -0.15% | [3] 5.4% | [4] 7.55% | [5] 2.6% | [6] 6%

COC1=CCC2=C(CC[C@H]3[C@H]2CCP3C)C1 (stereo partly drawn)
inactive: [1] 8.65% | [2] -10.8% | [3] -7.85% | [4] -17.9% | [5] 0.9% | [6] 5.25%

COc1ccc(CC(N)c2ccccc2)cc1OC (stereo not drawn)
inactive: [1] -15.3% | [2] 23.9% | [3] -8.85% | [4] -21.1% | [5] -1.55% | [6] -29.1%

CC(=O)Oc1cccc2c1C(=O)C(C(=O)C=O)C1C(C=O)OC(C)(C)OC21C (stereo not drawn)
inactive: [1] 29.6% | [2] 0.1% | [3] 33.6% | [4] 14.8% | [5] 16.8% | [6] 12.1%

O=C(O)c1cccc(P(=O)(O)O)c1
inactive: [1] 14.3% and 9.3% | [2] -19.3% and -12.9% | [3] -5.25% and 17.4% | [4] 2.35% and 28.6% | [5] -4% and -10.6% | [6] 2.55% and -0.35%

NC(Cc1cc([N+](=O)[O-])ccc1CN(CCCl)CCCl)C(=O)O (stereo not drawn)
inactive: [1] 41.5% | [2] 29.8% | [3] 42% | [4] 19.5% | [5] 40.1% | [6] 39.6%

From PubChem BioAssay (NCI)
